In all, about 81,000 sequences were measured (“one-hybrid fitness for binding NBS DNA”: median about -0.1, highest 2% from about 0.36 on). The sample as a whole holds a higher share of the highest values than the screen did.
B1: Caulobacter ParB omega fusion; a variant is named by its letters at X, in order, B8GW30 (parent)
chain: MESVVVGEPGMSEGRRGLGRGLSALLGEVDAAPAQAPGEQLGGSREAPIEILQRNPDQPRRTFREEDLEDLSNSIREKGVLQPILVRPSPDTAGEYQIVAGERAWRAAQRAGLKTVPIMVRELDDLAVLEIGIIENVQRADLNVLEEALSYKVLMEKFERTQENIAQTIGKSXSHVANXMRLLXLPDEVQSYLVSGELTAXHARAIAAAADPVALAKQIIEGGLSVRETEALARKAPNLSAGKSKGGRPPRVKDTDTQALESDLSSVLGLDVSIDHRGSTGTLTITYATLEQLDDLCNRLTRGI

Variants of: B1
Experiment: one-hybrid fitness for binding NBS DNA (the Noc-binding site; scaled: cognate 1, non-cognate 0); higher = stronger binding
Conditions: with NBS DNA site
How it was run: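 On M9-minus-histidine containing 0.1 mM IPTG and 5 mM 3-AT, E. coli USO cells with a HIS3 reporter, site 19 bp from the promoter, grew 48 hours at 37°C to select Caulobacter ParB libraries randomised at four specificity codons. Plasmids from before and after were Illumina-sequenced, with three replicate libraries pooled and variants under 10 reads left out. Fitness is the log change in variant-to-wild-type read ratio, rescaled against cognate and non-cognate.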

Variant	one-hybrid fitness for binding NBS DNA
AMAG	≤ 0.2
PRCC	≤ 0.2
MKRL	≤ 0.2
GLHC	≤ 0.2
WTLT	≤ 0.2
YTVE	≤ 0.2
QANY	≤ 0.2
QKKY	0.498
QTKY	0.658
QMKY	0.516
QTIY	≤ 0.2
QAKY	0.531
QMVY	≤ 0.2
QMPY	≤ 0.2
QKVY	≤ 0.2
QKNY	0.26
QTVY	≤ 0.2
QAVY	≤ 0.2
VVSE	≤ 0.2
LAWC	≤ 0.2
RNCT	≤ 0.2
SKAC	≤ 0.2
MVPR	≤ 0.2

Variant	one-hybrid fitness for binding NBS DNA
EELK	≤ 0.2
TSEY	≤ 0.2
HMMA	≤ 0.2
CPSC	≤ 0.2
TSCN	≤ 0.2
GRQR	≤ 0.2
QLVY	≤ 0.2
QLKY	0.46
QLHY	≤ 0.2
KCDL	≤ 0.2
SRHH	≤ 0.2
QQPA	≤ 0.2
QQAA	0.347
QQKA	0.628
QQSA	0.37
QQLA	0.294
QQIA	≤ 0.2
QQVA	0.271
QQQA	0.357
QQHA	0.384
QQDA	0.25
QQNA	0.421
PRNE	≤ 0.2

Variant	one-hybrid fitness for binding NBS DNA
MSCY	≤ 0.2
IKIS	≤ 0.2
QDWF	≤ 0.2
TRTG	≤ 0.2
QQRA	0.606
QQCA	0.291
QQWA	0.212
QQGA	0.388
QQYA	0.303
QQFA	0.201
RKKF	≤ 0.2
RPVR	0.204
RKVR	0.478
RKKR	0.768
RCVR	0.349
RKKM	0.269
TEPD	≤ 0.2
QDCL	≤ 0.2
PRKR	0.4
HRYR	≤ 0.2
TRKP	≤ 0.2
PCKR	0.205
YCKR	≤ 0.2

Variant	one-hybrid fitness for binding NBS DNA
HRVR	≤ 0.2
PRVR	≤ 0.2
YRVR	≤ 0.2
YRKR	0.377
TRVS	≤ 0.2
HRKR	0.395
TRKS	0.437
GNLD	≤ 0.2
ICLR	≤ 0.2
DVLD	≤ 0.2
AEAG	≤ 0.2
IGGG	≤ 0.2
AHLT	≤ 0.2
TRKR	0.799
ARYR	≤ 0.2
TRVR	0.215
TRKN	0.212
ARVR	≤ 0.2
ARKR	0.364
KFSD	≤ 0.2
ETGL	≤ 0.2
QTIR	0.499
QPPR	≤ 0.2

Variant	one-hybrid fitness for binding NBS DNA
QTPN	≤ 0.2
QTIN	≤ 0.2
QTPR	0.42
QTID	≤ 0.2
QTPD	≤ 0.2
QSPR	0.27
QCPR	0.37
FWRC	≤ 0.2
SYKP	≤ 0.2
HILC	≤ 0.2
CLQI	≤ 0.2
NVRS	≤ 0.2
IVEG	≤ 0.2
QCQG	≤ 0.2
QPGG	≤ 0.2
QRFG	0.249
QCAG	≤ 0.2
QSRG	0.319
QCGG	≤ 0.2
QSQG	≤ 0.2
QRGG	0.367
QPRG	≤ 0.2
QRAG	0.37

Variant	one-hybrid fitness for binding NBS DNA
QRQG	0.366
QCRG	0.451
PYIE	≤ 0.2
ACCM	≤ 0.2
VPMR	≤ 0.2
STTV	≤ 0.2
THKV	≤ 0.2
IMSF	≤ 0.2
GCVM	≤ 0.2
QMYG	≤ 0.2
QTRG	0.496
QTYG	≤ 0.2
QTDG	≤ 0.2
QMRG	0.391
QRRG	0.483
QRIG	≤ 0.2
QMDG	≤ 0.2
QRNG	0.381
QRYG	0.312
QCNG	≤ 0.2
QRDG	≤ 0.2
AHGY	≤ 0.2
VSQE	≤ 0.2

Variant	one-hybrid fitness for binding NBS DNA
EAKN	≤ 0.2
LLTW	≤ 0.2
AKGR	≤ 0.2
QLFF	≤ 0.2
YHKT	≤ 0.2
GRAV	≤ 0.2
LTWN	≤ 0.2
RCFS	0.411
RRFP	≤ 0.2
RRFD	≤ 0.2
RRAN	0.282
RRFH	0.389
RRFS	0.666
RRFM	0.266
RPFS	≤ 0.2
RRFN	0.23
RRAD	≤ 0.2
RRAH	0.406
RSFS	0.252

Reference: a collection of fitness landscapes (doi:10.1016/j.celrep.2020.107928)
